This is a sample that favours compounds with a hit; in the whole collection about 0.9% have one here.
PPARg SRC-2 ag: agonists of PPARg-SRC-2 recruitment, primary screen, biochemical, HTS; actives 0.34% (n = 200,000); Peroxisome proliferator-activated receptor gamma (Homo sapiens), P37231; PPARgamma LBD-SRC-2 recruitment; activation, % at 8 µM
PPARg SRC-1 ag: PPARgamma agonists recruiting SRC-1 coactivator, primary screen, biochemical; Peroxisome proliferator-activated receptor gamma (Homo sapiens), P37231; PPARgamma-SRC-1 coactivator recruitment biochemical assay; activation, % at 8 µM; actives 0.41% (n = 200,000); AID 631, 2007; in the data active = activation above about 19%
SRC1 TRFRET art: TR-FRET detection interference compounds, primary screen, artefact control for PPARgamma SRC-1 recruitment agonists, biochemical, TR-FRET emission ratio. TR-FRET ratio at 8 µM. actives 0.34% (n = 99,000). TR-FRET detection artefact counter-screen; hits give high values; in the data active = TR-FRET ratio above about 2300
TR-FRET SRC-2 ct: TR-FRET signal artefacts, primary screen, artefact control for PPARgamma SRC-2 agonist project, biochemical; actives 0.4% (n = 200,000); AID 1049, 2008; TR-FRET artefact counter-screen; hits give high values; TR-FRET ratio at 8 µM; in the data active = TR-FRET ratio above about 2000
SRC3 TRFRET art: TR-FRET detection interference compounds, artefact control for PPARgamma SRC-3 recruitment agonists, biochemical, TR-FRET ratio; TR-FRET artefact counter-screen, PPARgamma/SRC-3 format; hits give high values; TR-FRET ratio at 8 µM; actives 0.39% (n = 99,000); in the data active = TR-FRET ratio above about 2000
PPARg SRC3 recr: PPARgamma agonists recruiting SRC-3 coactivator, primary screen, biochemical. Peroxisome proliferator-activated receptor gamma (Homo sapiens), P37231. actives 0.26% (n = 200,000). activation, % at 8 µM. biochemical PPARgamma/SRC-3 coactivator recruitment assay. AID 731, 2007; in the data active = activation above about 23%
PPARg SRC2 ag: agonists of PPARgamma SRC-2 coactivator recruitment, confirmation, biochemical, HTS; biochemical SRC-2 recruitment by PPARgamma; actives 52% (n = 790); shares compounds with PPARg SRC3 recr; activation, % at 8 µM; AID 1297, 2008
PPARg SRC1 ag: PPARgamma agonists recruiting SRC-1 coactivator, confirmation, biochemical. AID 1300, 2008. activation, % at 8 µM. shares compounds with PPARg SRC3 recr. PPARgamma–SRC-1 coactivator recruitment biochemical assay. actives 43% (n = 790); in the data active = activation above about 20%
PPARg SRC3 conf: PPARgamma-driven SRC-3 coactivator recruitment agonists, confirmation, biochemical. biochemical PPARgamma-SRC-3 coactivator recruitment, agonist mode. actives 29% (n = 790). shares compounds with PPARg SRC3 recr. AID 1301, 2008. activation, % at 8 µM; in the data active = activation above about 24%
Target sequence (P37231 whole entry, looked up): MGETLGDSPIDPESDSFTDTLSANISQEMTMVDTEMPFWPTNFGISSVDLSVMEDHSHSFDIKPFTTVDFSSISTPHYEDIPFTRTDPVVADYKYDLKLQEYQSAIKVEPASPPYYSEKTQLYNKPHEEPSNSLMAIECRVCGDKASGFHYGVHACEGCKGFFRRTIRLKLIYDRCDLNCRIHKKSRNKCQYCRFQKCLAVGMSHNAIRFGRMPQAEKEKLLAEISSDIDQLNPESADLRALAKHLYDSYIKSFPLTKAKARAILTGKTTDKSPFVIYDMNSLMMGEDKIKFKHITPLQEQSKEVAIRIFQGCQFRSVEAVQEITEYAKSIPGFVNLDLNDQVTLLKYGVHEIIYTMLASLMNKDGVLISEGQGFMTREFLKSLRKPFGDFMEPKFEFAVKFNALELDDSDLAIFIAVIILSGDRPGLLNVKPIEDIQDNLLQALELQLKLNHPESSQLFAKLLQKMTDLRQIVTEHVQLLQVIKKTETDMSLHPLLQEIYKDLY
Target sequence (Q9Y6Q9 whole entry, looked up): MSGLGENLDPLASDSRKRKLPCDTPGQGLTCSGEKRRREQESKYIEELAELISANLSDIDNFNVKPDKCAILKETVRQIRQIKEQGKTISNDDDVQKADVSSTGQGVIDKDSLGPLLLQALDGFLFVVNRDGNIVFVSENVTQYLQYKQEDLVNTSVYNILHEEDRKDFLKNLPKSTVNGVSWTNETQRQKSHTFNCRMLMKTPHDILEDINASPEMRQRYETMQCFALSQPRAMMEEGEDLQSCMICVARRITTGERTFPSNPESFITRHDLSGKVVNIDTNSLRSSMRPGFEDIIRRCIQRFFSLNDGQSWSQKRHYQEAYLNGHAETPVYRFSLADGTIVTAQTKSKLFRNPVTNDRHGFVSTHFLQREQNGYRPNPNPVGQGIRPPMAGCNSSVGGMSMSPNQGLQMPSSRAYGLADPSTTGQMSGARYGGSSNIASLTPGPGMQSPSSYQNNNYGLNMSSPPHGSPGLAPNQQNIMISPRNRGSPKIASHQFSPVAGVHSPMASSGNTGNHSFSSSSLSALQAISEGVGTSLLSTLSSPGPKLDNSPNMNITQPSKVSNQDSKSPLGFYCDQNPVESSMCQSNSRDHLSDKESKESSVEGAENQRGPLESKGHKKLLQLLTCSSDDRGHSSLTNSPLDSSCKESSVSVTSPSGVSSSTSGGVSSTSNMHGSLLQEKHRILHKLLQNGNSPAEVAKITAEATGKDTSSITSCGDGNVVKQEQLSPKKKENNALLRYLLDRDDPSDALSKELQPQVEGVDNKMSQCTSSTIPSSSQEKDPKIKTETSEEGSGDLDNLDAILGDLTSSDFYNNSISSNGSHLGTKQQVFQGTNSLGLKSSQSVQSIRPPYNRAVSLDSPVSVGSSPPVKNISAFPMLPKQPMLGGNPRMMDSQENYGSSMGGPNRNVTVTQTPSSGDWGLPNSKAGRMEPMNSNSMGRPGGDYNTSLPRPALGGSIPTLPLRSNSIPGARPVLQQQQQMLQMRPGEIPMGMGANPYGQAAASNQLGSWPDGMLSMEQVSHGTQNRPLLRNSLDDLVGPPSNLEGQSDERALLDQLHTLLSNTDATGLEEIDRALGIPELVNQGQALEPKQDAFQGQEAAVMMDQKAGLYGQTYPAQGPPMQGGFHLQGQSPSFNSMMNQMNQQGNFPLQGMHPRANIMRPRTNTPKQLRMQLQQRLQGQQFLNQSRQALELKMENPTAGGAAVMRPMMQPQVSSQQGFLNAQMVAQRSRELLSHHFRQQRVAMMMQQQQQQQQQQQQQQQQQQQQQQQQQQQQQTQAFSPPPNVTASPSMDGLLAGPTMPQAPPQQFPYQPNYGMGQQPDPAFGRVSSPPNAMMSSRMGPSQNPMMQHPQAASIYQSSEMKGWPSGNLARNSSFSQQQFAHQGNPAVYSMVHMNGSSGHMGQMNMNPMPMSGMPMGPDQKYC
Large screens that a line does not name were inactive (follow-up assays come after a bar, where shown). Rule as the data show it, unless noted: active = activation above about 22%; inactive = the rest.

COCCCN1C(=O)C(O)=C(C(=O)c2ccco2)C1c1ccc(Br)cc1 (stereo not given)	none (no result: SRC1 TRFRET art, SRC3 TRFRET art)
O=C(CSc1ncnc2c1oc1ccccc12)NCc1ccco1	PPARg SRC-2 ag 92, PPARg SRC-1 ag 92, TR-FRET SRC-2 ct 3393, PPARg SRC3 recr 107 (no result: SRC1 TRFRET art, SRC3 TRFRET art) | PPARg SRC2 ag 65 | PPARg SRC1 ag 47 | PPARg SRC3 conf 44
CCOC(=O)C1CCCc2c1[nH]c1c(C(=O)O)cccc21 (stereo not given)	none (no result: SRC1 TRFRET art, SRC3 TRFRET art)
Cc1ccc(S(=O)(=O)NCC(=O)OCC(=O)c2ccc(Br)s2)cc1	PPARg SRC-2 ag 55, PPARg SRC-1 ag 36, PPARg SRC3 recr 66 (no result: SRC1 TRFRET art, SRC3 TRFRET art) | PPARg SRC2 ag 51 | PPARg SRC1 ag 32 | PPARg SRC3 conf 35
CCOC(=O)c1c(-c2cccs2)csc1NC(=O)CCCC(=O)O	PPARg SRC-2 ag 25, TR-FRET SRC-2 ct 2153 (no result: SRC1 TRFRET art, SRC3 TRFRET art) | PPARg SRC2 ag 25 | PPARg SRC1 ag inactive | PPARg SRC3 conf inactive
O=C(CSc1ncnc2c1oc1ccccc12)N1CCCc2ccccc21	PPARg SRC-2 ag 40, TR-FRET SRC-2 ct 1981, PPARg SRC3 recr 39 (no result: SRC1 TRFRET art, SRC3 TRFRET art) | PPARg SRC2 ag 31 | PPARg SRC1 ag 24 | PPARg SRC3 conf inactive
CCOC(=O)C1=NN(c2cccc(Cl)c2)C2=NC(C)=C(C(=O)OC)C(c3cccs3)N12 (stereo not given)	PPARg SRC-2 ag 27 (no result: SRC1 TRFRET art, SRC3 TRFRET art)
COc1ccc(C(=O)Nc2cccc3c2C(=O)NC3=O)cc1S(=O)(=O)N1CCOCC1	PPARg SRC-1 ag 21 (no result: SRC1 TRFRET art, SRC3 TRFRET art) | PPARg SRC2 ag inactive | PPARg SRC1 ag inactive | PPARg SRC3 conf inactive
Cc1nn(C)c(-c2n[nH]c(=S)n2-c2ccccc2)c1Cl	PPARg SRC-1 ag 24, TR-FRET SRC-2 ct 2081, SRC3 TRFRET art 2211 | PPARg SRC2 ag inactive | PPARg SRC1 ag inactive | PPARg SRC3 conf inactive
O=C(Nc1nc(-c2nc3ccccc3s2)cs1)c1ccc(S(=O)(=O)N2CCOCC2)cc1	none (no result: SRC1 TRFRET art, SRC3 TRFRET art)
COc1cccc(C2C(C(=O)c3cccs3)=C(O)C(=O)N2CCN(C)C)c1OC (stereo not given)	none (no result: SRC1 TRFRET art, SRC3 TRFRET art)
CN1C(=O)/C(=C/c2ccccc2Cl)Sc2ccc(C(=O)NCc3cccnc3)cc21	none
CCOC(=O)C1=C(O)/C(=C/c2cccc(OC)c2O)N=C1C	SRC3 TRFRET art 2061
O=S(=O)(Cc1ccc(Cl)cc1)c1ccccc1-c1nnc(-c2ccccc2)o1	PPARg SRC-2 ag 26, TR-FRET SRC-2 ct 2006 (no result: SRC1 TRFRET art, SRC3 TRFRET art) | PPARg SRC2 ag inactive | PPARg SRC1 ag inactive | PPARg SRC3 conf inactive
Cc1ccc(S(=O)(=O)Nc2cnn(-c3ccccc3)c(=O)c2Cl)cc1	PPARg SRC-2 ag 39, PPARg SRC-1 ag 34, SRC1 TRFRET art 3010, TR-FRET SRC-2 ct 2289, SRC3 TRFRET art 2439, PPARg SRC3 recr 28 | PPARg SRC2 ag 47 | PPARg SRC1 ag 35 | PPARg SRC3 conf 28
COc1ccccc1-c1n[nH]c(=S)o1	PPARg SRC-2 ag 48, PPARg SRC-1 ag 36, TR-FRET SRC-2 ct 2562, PPARg SRC3 recr 59 (no result: SRC1 TRFRET art, SRC3 TRFRET art) | PPARg SRC2 ag 46 | PPARg SRC1 ag 35 | PPARg SRC3 conf 30
O=C(Nn1c(O)c(C=C2N=c3ccccc3=N2)sc1=S)c1ccccc1Cl	PPARg SRC3 recr 30 (no result: SRC1 TRFRET art, SRC3 TRFRET art) | PPARg SRC2 ag 26 | PPARg SRC1 ag 21 | PPARg SRC3 conf inactive
N#Cc1c(-c2ccccc2)cc(C2CC2)nc1SCC(=O)c1cccs1	PPARg SRC-1 ag 24, TR-FRET SRC-2 ct 2112 (no result: SRC1 TRFRET art, SRC3 TRFRET art) | PPARg SRC2 ag 53 | PPARg SRC1 ag 43 | PPARg SRC3 conf 26
Cc1ccc(-c2ccc(C3C(C#N)=C(N)Oc4n[nH]c(C)c43)o2)cc1 (stereo not given)	none (no result: SRC1 TRFRET art, SRC3 TRFRET art)
Cc1cc2cc(CNC(=O)C3CC3)ccc2n1C	none (no result: SRC1 TRFRET art, SRC3 TRFRET art)
CCN1CCCC1CN(Cc1cc2ccc(C)cc2[nH]c1=O)C(=S)Nc1ccc(F)cc1 (stereo not given)	none
CC(=O)N1N=C(c2ccc(Br)cc2)CC1c1cn(C)c2ccccc12 (stereo not given)	PPARg SRC-2 ag 28, PPARg SRC-1 ag 24, SRC1 TRFRET art 2488, TR-FRET SRC-2 ct 2079, SRC3 TRFRET art 2275 | PPARg SRC2 ag 36 | PPARg SRC1 ag 34 | PPARg SRC3 conf inactive
Cc1cc2cc(CNC(=O)c3ccc(S(=O)(=O)N4CCCCC4)cc3)ccc2n1C	PPARg SRC-2 ag 74, PPARg SRC-1 ag 83, TR-FRET SRC-2 ct 4697, PPARg SRC3 recr 111 (no result: SRC1 TRFRET art, SRC3 TRFRET art) | PPARg SRC2 ag 173 | PPARg SRC1 ag 143 | PPARg SRC3 conf 102
N#CCCSc1ncnc2c1oc1ccccc12	PPARg SRC-2 ag 41, PPARg SRC-1 ag 20, TR-FRET SRC-2 ct 2279, PPARg SRC3 recr 36 (no result: SRC1 TRFRET art, SRC3 TRFRET art) | PPARg SRC2 ag 31 | PPARg SRC1 ag 21 | PPARg SRC3 conf inactive
CC[n+]1ccccc1/C=C/c1ccc(N(C)C)cc1	none
Cc1ccc(S(=O)(=O)N(c2nc(NC(C)C)nc(NC(C)C)n2)n2cnnc2)cc1	PPARg SRC-2 ag 24 | PPARg SRC2 ag inactive | PPARg SRC1 ag inactive | PPARg SRC3 conf inactive
Cc1ccc(/C=C/C(=O)N2CCC(Cc3ccccc3)CC2)cc1	none
C=CCn1c(=S)[nH]c2scc(-c3ccc(C)o3)c2c1=O	PPARg SRC-1 ag 25, SRC1 TRFRET art 2448, TR-FRET SRC-2 ct 2125, SRC3 TRFRET art 2146, PPARg SRC3 recr 24 | PPARg SRC2 ag inactive | PPARg SRC1 ag inactive | PPARg SRC3 conf inactive
CN1CCc2nc3sc(C(=O)NCc4ccccc4)c(N)c3cc2C1	PPARg SRC-2 ag 24 | PPARg SRC2 ag inactive | PPARg SRC1 ag inactive | PPARg SRC3 conf inactive
Cc1ccc(CN2C(=O)C3CCCN3c3ccc(C#N)cc32)cc1 (stereo not given)	PPARg SRC3 recr 29 (no result: SRC1 TRFRET art, SRC3 TRFRET art) | PPARg SRC2 ag inactive | PPARg SRC1 ag inactive | PPARg SRC3 conf inactive

Screens (PubChem)
